This passage reports inhibition results from PubChem BioAssay AID1376 (SRMLSC, 2008).

Molecules are shown by their SMILES. Hit rate of the full screen: of about 220,000 compounds, about 530 (0.24%) were called active. For the sample, actives were picked, then their nearest neighbours and some compounds at random. Results with a measured potency or affinity are listed apart. A number with no mark means an inactive call. Rule as the data show it: active = inhibition above about 13%; inconclusive = no clear call, values can overlap the other calls; inactive = below that.

The target in the assay is Bifunctional protein GlmU (Mycobacterium tuberculosis (strain ATCC 25618 / H37Rv)) (UniProt P9WMN3). Put plainly: inhibition of mycobacterial GlmU enzyme – biochemical, glucosamine-1-phosphate acetyltransferase (AID 1376).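 Also: 0% = complete reaction with vehicle and 100% = reaction without substrate.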 The note with it: M. tuberculosis GlmU acetyltransferase enzyme assay; stronger effect = higher value;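 tested at 30 µM in the primary screen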.
Chain of Bifunctional protein GlmU (Mycobacterium tuberculosis (strain ATCC 25618 / H37Rv)) (P9WMN3 whole entry, looked up): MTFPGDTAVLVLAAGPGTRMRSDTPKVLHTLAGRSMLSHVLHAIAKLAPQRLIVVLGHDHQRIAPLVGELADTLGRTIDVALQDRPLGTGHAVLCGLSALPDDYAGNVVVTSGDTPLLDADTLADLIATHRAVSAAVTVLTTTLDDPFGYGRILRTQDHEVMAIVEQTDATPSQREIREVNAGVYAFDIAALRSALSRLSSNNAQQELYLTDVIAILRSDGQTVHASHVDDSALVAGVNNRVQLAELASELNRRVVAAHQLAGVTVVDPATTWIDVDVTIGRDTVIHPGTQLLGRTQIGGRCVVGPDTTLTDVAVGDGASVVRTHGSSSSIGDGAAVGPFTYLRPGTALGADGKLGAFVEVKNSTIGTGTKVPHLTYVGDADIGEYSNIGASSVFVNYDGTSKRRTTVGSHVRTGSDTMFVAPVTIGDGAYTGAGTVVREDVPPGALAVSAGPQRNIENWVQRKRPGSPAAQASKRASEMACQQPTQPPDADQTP
Usually inhibition stands for the change of the read-out against control, counted positive when it falls. On to `COc1ccc(S(=O)(=O)N2CCOCC2)cc1NC(=O)COC(=O)c1ccc(C)s1`, for which the inhibition was 0.67%. Then `CCOC(=O)C1CCN(C(=O)Nc2ccc3nc(-c4ccco4)c(-c4ccco4)nc3c2)CC1`, with 11.1%; and `O=C(Nc1ccccc1)c1ccccc1N=Cc1ccccc1O`, with -2.01%; and `O=c1c(C(c2ccccc2)c2c(O)nc3n(c2=O)CCS3)c(O)nc2n1CCS2`, with 3.94%. Then `COc1ccc(OCCCC(=O)Nc2cc([N+](=O)[O-])ccc2C)cc1`, with 0.05%; and `O=C(CSc1ccc(-c2ccccn2)nn1)NC1CCCCC1`, with -1.08%. The same measure for `COc1ccc2cc3cc(C(=O)NCCN4CCc5ccccc5C4)sc3nc2c1`: 4.04%. On to `Cc1cnc(C)c(N2CCC(C(=O)NCc3cccs3)CC2)n1`, for which the inhibition was 2.06%. The same measure for `Cc1cc(-c2ccccc2C(=O)NCc2ccccc2)on1`: 2.22%; for `O=C(Cn1cnc2ccccc2c1=O)N1CCN(c2ccccc2)CC1`: 5.67%. On to `NS(=O)(=O)c1cccc(NC(=O)CN2CCc3ccccc32)c1`, for which the inhibition was -0.92%.

`Clc1cccc(/C=N/Nc2ncnc3ccccc23)c1`: the inhibition is 14.7% (active). For `O=C1c2ccccc2C(=O)N1CC(=O)N1c2ccccc2Sc2ccccc21`, the inhibition was -6.14%. The same measure for `COc1cc(/C=N/n2c(-c3n[nH]c4c3CCC4)n[nH]c2=S)ccc1O`: 1.56%; for `CCn1c2ccccc2c2cc(NC(=O)CSc3nnc(-c4ccc(OC)c(OC)c4)n3N)ccc21`: 3.95%.

On to `CC(=O)N(C)N1c2ccccc2CCc2ccccc21`, for which the inhibition was -8.48%.

On to `O=C1CN=C(c2ccc(Cl)cc2)c2oc3ccccc3c2N1`, for which the inhibition was 2.87%. Then `CCn1c(NC(=O)c2ccc(COc3ccc(C)cc3[N+](=O)[O-])o2)nc2ccccc21`, with 15.2% (active); and `COc1ccc(OCCC(=O)OCC(=O)NCCC2=CCCCC2)cc1`, with -0.76%; and `CCCC(c1nnnn1CC(=O)OCC)N(Cc1cc2ccc(C)cc2[nH]c1=O)C1CCCC1` (configuration not stated), with 7.33%. Then `CSc1ccccc1C(=O)C1CCCN(Cc2ccn[nH]2)C1` (configuration not stated), with 10.5%. Turning to `CC(=O)c1cccc(NC(=O)C2CCCN(S(=O)(=O)c3cccc4cccnc34)C2)c1` (configuration not stated), the inhibition was 13.1% (active). As for `O=C(c1ccc2c(c1)OCO2)N1CCC2(CC1)OCCO2`, the inhibition was 5.09%. Consider `Cc1cc(C)nc(Sc2ccc(/C=C(\C#N)C(=O)Nc3ccccc3)o2)n1`, for which the inhibition is -0.9%.

Turning to `CN(C)/C=C/C(=O)C(Cl)(Cl)Cl`, the inhibition is -0.97%. In the case of `O=c1oc2ccccc2c(Nc2ccccc2)c1[N+](=O)[O-]`, the inhibition was 0.42%. The same measure for `Cc1c(Br)c(=O)oc2c(Br)c(O)ccc12`: 4.5%.
